Results reported in PubChem BioAssay AID2320 (National Center for Advancing Translational Sciences (NCATS), 2010).
Results filed as inconclusive are left out. Entries that show only a call come without a potency. The source made the active and inactive calls. The call rests on the fitted dose curve.

Test: A qHTS for Small Molecule Inhibitors of Shiga Toxin (Confirmatory); further: nearly all actives have a fitted effect of over 75% in size
Settings: Cell-based Shiga toxin protection reporter assay; series mostly up to 38.3 µM
Potency means the concentration at half of the fitted maximal effect.

Compound | Potency
N#Cc1ccc(N=c2ssnc2Cl)cc1 | inactive
CC(C)(C)C(=O)Cn1ncc(N2CCOCC2)c(Br)c1=O | 22.5 µM (active)
O=C(Cc1c(F)cccc1Cl)c1ccc(O)cc1O | inactive
COc1ccc(N(CCC#N)S(=O)(=O)c2ccc(Cl)cc2)cc1 | inactive
O=C(Cc1c[nH]c2ccccc12)NCc1ccc(Cl)cc1 | inactive
O=C(Cc1cccs1)Nc1ccc(-c2nnc(-c3ccco3)o2)cc1 | 4 µM (active)
Cc1noc(C)c1S(=O)(=O)Nc1cccc(CO)c1 | inactive
O=C(CSc1nnc(-c2ccccn2)o1)Nc1ccccc1C(F)(F)F | 8.95 µM (active)
COc1ccccc1C(=O)Nc1ccc(N2CCN(C(C)=O)CC2)cc1 | inactive
c1cc2c(cc1Cn1cnnn1)OCO2 | inactive
Cc1cccc(C(=O)Nc2scc(CC(C)C)c2C(=O)O)c1 | inactive
Cc1cc(N2CCCCCC2)nc(-c2ccccc2O)n1 | 17.9 µM (active)
CCC(=O)N1CCN(c2ccccc2NC(=O)c2ccc([N+](=O)[O-])o2)CC1 | 4 µM (active)
CSCc1cc(N2CCOCC2)nc(SCc2ccc(Cl)cc2Cl)n1 | inactive
Cc1nn(C2CCCCC2)c(N)c1-c1ccccc1 | inactive
Cc1cccc(Cn2cc(SCC(=O)Nc3nccs3)c3ccccc32)c1 | 8.95 µM (active)
Cc1ccc(C)n1-c1ccc(NC(=O)c2ccccc2)cc1 | 15.9 µM (active)
O=C(O)Cc1ccc2oc(-c3ccccn3)nc2c1 | 12.6 µM (active)
O=C1C(Cl)=C(Nc2ccccc2)C(=O)c2ccccc21 | 3.18 µM (active)

Compound | Potency
Cc1nnc(NC(=O)C2COc3ccccc3O2)s1 (stereo not drawn) | 14.2 µM (active)
Cc1cc(C)n(-c2nc(SCCN(C)C)c3c4c(sc3n2)COC(C)(C)C4)n1 | inactive
CC(=O)N[C@@H](Cc1c[nH]c2ccccc12)C(=O)OCC(=O)Nc1ccc(Cl)c(S(=O)(=O)N(C)C)c1 | inactive
Cc1nc(N2CCN(C(=O)c3ccco3)CC2)nc2c1C(=O)CCC2 | 6.34 µM (active)
Cc1ccc(NC(=O)C(C)N=C2NS(=O)(=O)c3ccccc32)cc1 (stereo not drawn) | 0.0005 µM (active)
CCOc1ccc2nc(SCC(=O)NC3CCCCC3)[nH]c2c1 | inactive
CC1CCCC(C)N1C(=O)Cn1nnc(-c2ccccc2)n1 (stereo not drawn) | inactive
Cc1nc(SCC(=O)Nc2cc(C)on2)c2c3c(sc2n1)CCCC3 | inactive
CN1CCN(Cc2ccc(N)cc2)CC1 | inactive
O=C(Sc1cccc2cccnc12)c1ccccc1Br | 8.95 µM (active)
COc1ccccc1C(=O)NNC(=O)c1ccc2ccccc2c1 | 0.0006 µM (active)
COc1ccc(-c2cnc[nH]2)cc1 | inactive
O=C(/C=C/C#Cc1cccc(NS(=O)(=O)c2ccccc2)c1)NO | 11.3 µM (active)
Cc1ccc([N+](=O)[O-])cc1NC(=O)CSc1nncn1-c1ccccn1 | inactive
Cc1cc(C(=O)COC(=O)c2cccn2C)c(C)n1Cc1ccco1 | 0.252 µM (active)
O=C1NC(=Nc2ccc(O)cc2)S/C1=C\C=C\c1ccco1 | 0.634 µM (active)
O=C(Nc1ccccc1)c1ccccc1O | 14.2 µM (active)
CC1(C)Cc2c(cnn2-c2ccccc2)C(NC(=O)CCN2CCCCO2)C1 (stereo not drawn) | inactive
CC1CCC/C=C/C2CC(O)CC2C(O)/C=C/C(=O)O1 (stereo not drawn) | 0.565 µM (active)
